In ChEMBL document CHEMBL4513216, “Probing the Open Global Health Chemical Diversity Library for Multistage-Active Starting Points for Next-Generation Antimalarials” (ACS Infect Dis, 2020):
About 8,600 (12%) of roughly 69,000 compounds showed an effect of 50% or more. Only a selection was taken, and strong results are over-represented in it overall.

Each compound was assayed on Plasmodium berghei (assay: Screen against P. berghei liver stage (PbLuc), transformed with Luciferase, at 10uM). Details: tested at 10 uM.
Assay type: functional, HepG2

SMILES | INHIBITION [%]
NC(=O)c1cn(CC2CCC2)c(C2CC2)n1 | -21.8
O=C(c1ccccc1)N1CCC[C@]2(C[C@@H](OCc3ccncc3)CO2)C1 | -13.7
COc1c(CNCCNC(=O)c2ccc(C)cc2)c(C(C)C)nn1C | -79.3
COc1cccc(OC2CN(C(=O)CCn3cnc4ccccc43)C2)c1 | 70
CCOc1ccc(Cl)c(C(=O)NCCC(=O)Nc2ccncc2)n1 | -0.44
CCS(=O)(=O)N1CCC2(CN(c3cccc(C)n3)C2)C1 | 18.5
O=C(NCC1CC1)[C@H]1C[C@@H]2CCN(Cc3ccc4c(c3)OCO4)C[C@@H]2O1 | 30.4
Cn1cc(CN2CCC3(CC2)CN(C(=O)c2cnccn2)CCO3)cn1 | -13.2
Cc1cnn(CC2CCCN2C(=O)c2csc(-c3nnc[nH]3)n2)c1 (stereo not given) | -73.2
Cc1ccc(N(CC(=O)N2CCCCC2)C(=O)C2CCCO2)cc1 (stereo not given) | -7.25
Cc1noc(C)c1CN(C)C(=O)COc1cccc(C#N)c1 | 8.08
c1ccc(CN2CCc3nnc(COc4ccccn4)n3CC2)nc1 | 21.5
c1csc(CN2CCO[C@@H]3CN(C4CCOCC4)C[C@@H]3C2)c1 | 64.4
O=C(O)[C@@H]1CN(C(=O)NCC2CCCCC2)C[C@H]1c1ccccn1 | -43.5
CC(C)n1ccnc1CN1CCOC(CCc2ccccc2)C1 (stereo not given) | 9.34
O=C(NCc1nnc2n1CCC2)c1cn(-c2ccccc2)nn1 | 13.6
CO[C@@H]1CCN(Cc2cccs2)[C@@H]2CN(Cc3ccncc3)C[C@@H]21 | 46.4
Cc1cccc(Nc2ccc(C3CCN(Cc4ncc[nH]4)CC3)nc2)n1 | 36
O=C(C1CCCC1)N1CCC(Nc2ccncn2)CC1 | 49.9
CNC(=O)C1CN(Cc2cc(C)on2)CCN(C(C)=O)C1 (stereo not given) | -21.6
CNCC(=O)N1CCC(c2ccnc(Nc3ccc(C)cn3)n2)C1 (stereo not given) | 56.3
COc1ncccc1CNC(=O)Nc1cc(C)nn1C | 29.7
O=C(Cc1ccc2c(c1)CCCC2)Nc1cccnc1N1CCSCC1 | 53.5
CCC(C(=O)N(Cc1ccccc1OC)C1CC1)n1cccn1 (stereo not given) | 61

SMILES | INHIBITION [%]
COc1ccc(C(C)N2CCC(CO)CC2)cc1Cl (stereo not given) | 40.6
CC(C)(C)C(=O)N1C[C@@H](F)[C@@H](OCc2nc3ccccc3o2)C1 | 70.7
CNC(=O)CNC1CC2(CCN(c3ncccn3)CC2)c2ccccc21 (stereo not given) | 2.4
Cc1c(C)n(Cc2ccccn2)c2nc3c(c(N)c12)CCCC3 | 58.4
Cc1cccc(CNC(C)c2ccc(OCC(=O)NC3CC3)cc2)c1 (stereo not given) | 15.3
O=C(c1cc[nH]n1)N1CC[C@@H]2CN(Cc3ccccc3)S(=O)(=O)[C@@H]2CC1 | -23.3
Cc1nc(N[C@H]2COC[C@@H]2N2CCCCC2)c2c(C)nn(C)c2n1 | 24.8
CC(C)CN(CC(O)c1ccc(F)cc1)C(=O)c1cc[nH]n1 (stereo not given) | 39.5
OC1(CNCCCN2CCc3ccccc32)CCNC1 (stereo not given) | 30.7
COC(=O)c1ccc(N2CCN(C(=O)C3CC3)C(C)C2)cc1 (stereo not given) | 31.6
CCN1C[C@H]2[C@@H](C1)N(c1ncc(F)cn1)CC[C@H]2OC | 84.5
O=C(O)CCc1cc2n(n1)CCCN(C(=O)c1ccc(Cl)s1)C2 | 51.5
Cc1ccc(C)c(NC(=O)N(C)Cc2cnn(C)c2)c1 | 39.8
CCCn1ncc(CN2C[C@@H]3CCCN3C[C@H]2Cc2ccccc2)c1C | 57.5
Cc1cccc2c1nc1n2[C@@H](CNC(=O)C2CCOCC2)COC1 | 43.4
CSc1ccc(CNC2(c3ccc(F)cc3)CCOCC2)cc1 | 13.5
CC(C(=O)N1CCCCC1)N1CCN(c2nccs2)CC1 (stereo not given) | 41.3
CCOc1ccc(C(F)(F)F)cc1NCc1cc(C)on1 | 64.7
Cn1cnnc1C1CCCN(C(=O)NCc2ccccn2)C1 (stereo not given) | 1.75
Cc1ccc(N2CC3(COCCN(Cc4cccnc4)C3)OCC2=O)s1 (stereo not given) | 39.2
Cc1nc(C)n(CC2CCCCN2Cc2cnc(C)s2)n1 (stereo not given) | 30.6
CNC(=O)c1cnc2n1CCN(Cc1cccnc1)C2 | 49.1
O=C(CCc1cscn1)N1CCCC(n2cncn2)C1 (stereo not given) | 31.8
Cc1cccc(N2CCOCC3(C2)CN(c2cnn(C)c2)C(=O)CO3)n1 (stereo not given) | 44.4

SMILES | INHIBITION [%]
COC(=O)CN(C(=O)c1cc(C)c(F)cc1F)c1cccc(C)n1 | 61.7
Cc1cc(C(F)(F)F)nc(CCNc2nc(C)nc3sccc23)n1 | 43.2
Cc1ccc(CN2CC(O)CN(C(=O)OCC(C)C)CC2=O)cc1 (stereo not given) | 18.4
CN1CCCC(c2cncc(C(=O)NCc3ccccc3Cl)n2)C1 (stereo not given) | -54.1
CCCn1c(C)c(CC(=O)NC(C)CO)c2c1CC(C)(C)CC2=O (stereo not given) | 18.6
c1cncc(C(Cn2cnnc2)N2CCOCC2)c1 (stereo not given) | 7.31
Cc1cc(C)c(C(=O)N2CCOCC2c2c(C)nn(C)c2C)o1 (stereo not given) | -79.1
CC[C@H]1CN(C(=O)c2cnc(N3CCN(C)CC3)nc2C)CC[C@@]1(C)O | 1.93
CCC(C)CNC(=O)[C@@H]1CCCN1c1nccc(Nc2ccccc2)n1 (stereo not given in full) | 13.5
Cc1nn(C)cc1-c1cc(C(=O)NCC(C)(C)c2ccc(F)cc2)n[nH]1 | 5.75
CCCNC(=O)CN1CCC(NC(=O)c2cc(CC)ccc2O)CC1 | -23.15
Cc1ccc(CN2CCc3onc(C(=O)Nc4cccnc4)c3C2)o1 | -12.2
Cc1nn(C)c(N2CCOCC2)c1CNCc1cscn1 | 27.0165
COc1ccc(CNC(=O)N2CCN(CC(O)C3CC3)CC2)cc1 (stereo not given) | 35
Cn1nc2c(cc1=O)CN(Cc1nc(N)c3ccccc3n1)CC2 | 57.7
CCCc1nc2c(c(C)c(C)n2Cc2ccncc2)c(N)c1CC | 77.9
N#Cc1cc(F)ccc1CN1CCCCC1Cn1cccn1 (stereo not given) | 5.03
CSCCN1CCC(NC(=O)OC(C)(C)C)CC1 | -19.7
Cc1nc(CN2CCCC(C)(CO)C2)no1 (stereo not given) | 68.1
Cc1cc(CN2C[C@@H]3COC[C@]3(CNC(=O)N(C)C)C2)no1 | 45.1
CSCC[C@H](NC(=O)Cn1ccc2ccc(Cl)cc21)C(=O)O | -30.8
CCC(CO)N(Cc1ccsc1)Cc1ccccc1C(=O)O (stereo not given) | -69.3
